# Reference: PubChem BioAssay (EPA / NIEHS)
# Calls of active or inactive are those of the source. The calls were made as follows: active = hit-call score of the fitted dose curve at least 0.9, where 1 is the maximum; inactive = score below 0.9.
# Experiment: ATG_GATA_CIS: Attagene CIS-FACTORIAL HepG2 Assay for human GATA Binding Protein (AID 2282944)
# Settings: HepG2 GATA cis-element reporter, Attagene multiplex mRNA; actives raise or lower the signal
# Protocol: ATG_CIS is a cell-based, multiplexed-readout assay that uses HepG2, a human liver cell line, with measurements taken at 24 hours after chemical dosing in a 24-well plate.ATG_GATA_CIS is one of 52 assay component(s) measured or calculated from the ATG_CIS assay. It is designed to make measurements of mRNA induction, a form of inducible reporter, as detected with fluorescence intensity signals by Reverse transcription polymerase chain reaction (RT-PCR) and Capillary electrophoresis technology.Data from the assay component ATG_GATA_CIS was analyzed into 1 assay endpoint. This assay endpoint, ATG_GATA_CIS, was analyzed with bidirectional fitting relative to DMSO as the negative control and baseline of activity. Using a type of inducible reporter, measures of mRNA for gain or loss-of-signal activity can be used to understand the reporter gene at the transcription factor-level as they relate to the gene GATA1. Furthermore, this assay endpoint can be referred to as a primary readout, because this assay has produced multiple assay endpoints where this one serves a reporter gene function. To generalize the intended target to other relatable targets, this assay endpoint is annotated to the dna binding intended target family, where the subfamily is GATA proteins.
# Human liver HepG2 cells are transiently transfected with multiple reporter transcription units (MRTUs) in 6-well plates using FuGene 6 reagent (Roche; 3 ml FuGene/1 mg DNA). The MRTU constructs are regulated by a cis-regulating element (promoter). […] A major difference between the CIS and TRANS system is that in CIS activities of endogenous TFs are measured, whereas the TRANS assay evaluates changes in activities of exogenous, chimeric NR-Gal4 proteins. […] At the end of 24 hour incubation, total RNA was isolated using TriZol reagent (Invitrogen). The isolated RNA is then reverse-transcribed using oligo(dT) primer and Mo-MLV reverse transcriptase (Invitrogen) with DNAse I (Ambion) treatment for 30 min. The one-tenth of the produced cDNA was amplified by PCR using Taq DNA polymerase (Invitrogen) and two reporter sequence-specific primers. The PCR products were fluorescently labeled by primer extension with 6-arboxyfluorescein (6-FAM) 5'-labeled reporter sequence-specific primer (2 min at 95 C, 20 s at 68 C and 10 min at 72 C) and these products were digested with 5U of HpaI (New England Biolabs) for 2h at 37 C. The fragments were purified using Qiaquick PCR columns (Qiagen), analyzed on an ABI 3130xL genetic analyzer (Applied Biosystems) with peak positions identified by using a set of X-rhodamine (ROX)-labeled MapMarker1000 molecular weight standards (BioVentures). The raw capillary electrophoresis data was processed using Attagraph software (Attagene).
row,Compound,outcome
1,CCCCCCCCSCCO,inactive
2,CC(=O)O[C@@H]1C[C@@H]2CC[C@@]1(C)C2(C)C,inactive
3,Cc1cc(S(=O)(=O)O)ccc1N=Nc1c(O)ccc2ccccc12,inactive
4,CC1=C(Br)C(=O)C(Br)=C/C1=C(/c1ccccc1S(=O)(=O)O)c1cc(Br)c(O)c(Br)c1C,inactive
5,CCCCCC(C=O)=Cc1ccccc1,inactive
6,COc1ccccc1[N+](=O)[O-],inactive
7,CC=Cc1ccc(OCC)c(O)c1,inactive
8,CCCCCCCCC=CCCCCCCCC1=NCCN1CCO,inactive
9,C=Cc1ccc(C(C)(C)C)cc1,inactive
10,CCCCC(CC)COC(C)=O (stereo not given),inactive
11,CN1C(=O)c2ccccc2C1=O,inactive
12,C1CCOC1,inactive
13,O=C1OC(=O)c2c(Br)c(Br)c(Br)c(Br)c21,inactive
14,CCCOCCO,inactive
15,CCN(CCN)c1cccc(C)c1,inactive
16,CCCCCCC(O)CCCCCCCCCCC(=O)O (stereo not given),inactive
17,OCC(O)c1ccccc1 (stereo not given),inactive
18,C=C(C#N)C(=O)OCC,inactive
19,CCOC(=O)CC(C)O (stereo not given),inactive
20,C=CC(=C)CCCC(C)(C)OC(C)=O,inactive

row,Compound,outcome
1,COC(C)(C)CC(C)=O,inactive
2,CCCCN(CCCC)C(=O)N(CCCC)CCCC,inactive
3,C=C(C)[C@@H]1CC=C(C)C(=O)C1,inactive
4,COc1ccc(CCC(C)=O)cc1,inactive
5,OCC#CCO,inactive
6,C[C@@H]1CCN(C(=O)[C@H](CCCN=C(N)N)NS(=O)(=O)c2cccc3c2NC[C@H](C)C3)[C@@H](C(=O)O)C1,inactive
7,Cc1c(C2(c3cc(Br)c(O)c(Br)c3C)OS(=O)(=O)c3ccccc32)cc(Br)c(O)c1Br,inactive
8,O=C1OC(=O)c2c(Cl)c(Cl)c(Cl)c(Cl)c21,inactive
9,CCCC(=O)OCCc1ccccc1,inactive
10,C[C@H]1C[C@@H](O)CC(C)(C)C1,inactive
11,COC(=O)c1ccc(OC)cc1,inactive
12,COC(CC(C)CCCC(C)(C)O)OC (stereo not given),inactive
13,Cc1ncc([N+](=O)[O-])n1CCO,inactive
14,CSCCC=O,inactive
15,CC(C)C[C@H](NC(=O)OCC1c2ccccc2-c2ccccc21)C(=O)O,inactive
16,O=C1c2ccccc2C(=O)c2c(O)ccc(O)c21,inactive
17,O=C1NC2NC(=O)NC2N1 (stereo not given),inactive
18,CCCCOC(=O)CCCCCCCC(=O)OCCCC,inactive
19,Nc1ccc2c(O)cc(S(=O)(=O)O)cc2c1,inactive
20,CC(C)(CO)[C@@H](O)C(=O)NCCC(=O)O,inactive
